In PubChem BioAssay (NCI):
Compounds without any hit were thinned out: in the full panel of roughly 79,000, 15% have a hit. Activity calls are given as the source filed them. Rule as the data show it: active = growth inhibition above about 70%; inactive = the rest.

Test: NCI Yeast Anticancer Drug Screen. Data for the rad50EPP+ strain (AID 151);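 also: 0% = growth of vehicle-treated control cultures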
Conditions: S. cerevisiae rad50 mutant strain, stronger effect = higher value
Procedure: Growth inhibition of yeast strains with defined genetic alterations is measured as a screen for potential anti-cancer activity. Selected strains with alterations in DNA damage repair or cell cycle control were exposed to compounds and growth inhibition was measured relative to vehicle treated controls. The strain used in this assay is rad50EPP+

Measured: growth inhibition

CCN(CC)C(=S)N/N=C(/C)c1cccc(/C(C)=N\NC(=S)N(CC)CC)n1
active: at 100.0 µM 79%
inactive: at 1.2 µM 16% | at 3.7 µM 6% | at 11.0 µM 31% | at 33.0 µM 48%

CC(C)c1cc(C(C)C)c(O)c(C([O-])[O-])c1.CC(C)c1cc(C(C)C)c(O)c(C([O-])[O-])c1.CC(C)c1cc(C(C)C)c(O)c(C([OH2+])[OH2+])c1.CC(C)c1cc(C(C)C)c(O)c(C([OH2+])[OH2+])c1.[Cu+2].[Cu+2].[OH3+].[OH3+]
inactive: at 1.2 µM 1% | at 3.7 µM 0% | at 11.0 µM 4% | at 33.0 µM 11% | at 100.0 µM 21%

COc1cc(CC2CC(c3ccc4c(c3)OCO4)OC2=O)cc(OC)c1OC (stereo not given)
inactive: at 1.2 µM -2% | at 3.7 µM -1% | at 11.0 µM 0% | at 33.0 µM 3% | at 100.0 µM 8%

CC1C(NNc2ccccc2)Oc2cc3c(cc2C1c1ccccc1O)OCO3 (stereo not given)
active: at 11.0 µM 71% | at 33.0 µM 90% | at 100.0 µM 91%
inactive: at 1.2 µM -1% | at 3.7 µM 7%

Cc1ccc2ccc(O)cc2c1
inactive: at 1.2 µM -25% | at 3.7 µM -49% | at 11.0 µM -25% | at 33.0 µM -12% | at 100.0 µM 46%

CC(=O)Nc1ccc(/C=C(\C#N)c2ccc(C)cc2)cc1
inactive: at 1.2 µM -11% | at 3.7 µM -20% | at 11.0 µM -18% | at 33.0 µM -8% | at 100.0 µM -5%

C/C(=N\O)C1CC2C=C(C#N)C1N(Cc1ccccc1)C2 (stereo not given)
inactive: at 1.2 µM 2% | at 3.7 µM 2% | at 11.0 µM 5% | at 33.0 µM 9% | at 100.0 µM 19%

CCCCCCCCCCCCCCCCCCNC
inactive: at 1.2 µM 14% | at 3.7 µM 10% | at 11.0 µM 8% | at 33.0 µM 48%
active: at 100.0 µM 89%
